Screening results from PubChem BioAssay.
Pf apPOL block: Pf-apPOL DNA polymerase inhibition | Recombinant Pf-apPOL, molecular beacon fluorescence, 1.5 h | inhibition, % at 10 µM | 0.25% of 210,000 active | AID 1794808
mHTT-CaM PPI inh: mHTT-calmodulin interaction abrogation; P42858; AlphaScreen His-mHTT/GST-CaM binding, luminescence; inhibition, % at 15 µM; 3.6% of 190,000 active; AID 1671202
Each line names hits and unclear results; the compound was inactive in the other large screens. The entries come from a sample that favours hits as a whole. No stated cut-off is given here; in the data, active means inhibition above about 50%; inactive means the rest.

COc1cc(OC)c(OC)cc1C=C1Oc2c(ccc(O)c2CN2CCCC(C)C2)C1=O (centres undefined)	mHTT-CaM PPI inh 51
COc1ccc(CCC(=O)N2CCC3(CC2)CC(=O)c2ccccc2O3)cc1	none
Cc1cccc(NC(=O)c2ccc(=O)n(C)n2)n1	none
Cc1ccc(-c2ncccc2C(=O)N2CCC(C(=O)N3CCOCC3)CC2)cc1	none
Cc1ccc(-n2[nH]c3c(cnc4ccc(C(=O)NC5CCCCC5)cc43)c2=O)cc1	none
O=C(Nc1nc2c(s1)CCCC2)c1ccc(N2CCOCC2)c([N+](=O)[O-])c1	none
O=[N+]([O-])c1cc(O)c2ncccc2c1	mHTT-CaM PPI inh 100.3
Cc1cc(OCC(O)CNC(C)c2ccccc2)ccc1Cl (centres undefined)	mHTT-CaM PPI inh 100
COC(=O)[C@@H]1N2C(=O)[C@@H](NC(=O)C(C)Oc3ccccc3)[C@H]2SC1(C)C (some centres undefined)	mHTT-CaM PPI inh 66
CC1(C)CC(=O)C2=C(C1)Nc1ccc3ncccc3c1C2c1ccccn1 (centres undefined)	none
CC(NC(=O)c1cc2nc(-c3ccco3)cc(C(F)(F)F)n2n1)C1CC2CCC1C2 (centres undefined)	none
O=C(O)c1cc2ncc(Br)cn2n1	Pf apPOL block 69
O=S(=O)(NCc1ccccc1)c1ccc2[nH]c3c(c2c1)CCCCC3	mHTT-CaM PPI inh 57
CN(C)CCCN1C(=O)C(=O)C(=C(O)c2ccc(F)cc2)C1c1cccc([N+](=O)[O-])c1 (centres undefined)	none
Cc1ccc(C(=O)N2CCC(CC(=O)NCCc3c[nH]c4ccc(Cl)cc34)CC2)cc1	none
Cc1c(-c2noc(C(=O)NCCCc3ccccc3)n2)oc2ccccc12	none
O=C(C1CCCC1)N1CCCC(c2ccnc(Nc3cccc(F)c3)n2)C1 (centres undefined)	none
COc1ccc(C(=O)N2CCc3cn(C)c4cccc(c34)C2)c(C)c1	none
CC(C)=CCc1c(O)cc(O)c2c1OC(c1ccccc1)CC2=O (centres undefined)	mHTT-CaM PPI inh 51
CCn1c(=O)c(NCCCN2CCCc3ccccc32)nc2ccncc21	mHTT-CaM PPI inh 67
Cc1nc2c(C(=O)NC3CCCCC3)cnn2c(C)c1Cc1cccc(Br)c1	none
Cc1cc(C)c(C#N)c(SCCS(=O)(=O)c2nc3ccccc3s2)n1	none
O=C1NC(=Nc2ccccc2)S/C1=C/c1cc(I)ccc1O	mHTT-CaM PPI inh 52
O=C1/C(=C/c2cccs2)CC/C1=C\c1cccs1	none
COc1ccccc1CNC(=O)C1CC(=O)N(c2ccc(F)c(Cl)c2)C1 (centres undefined)	none
CC1=CC(=O)C(C(C)C)=CC1=NC(=O)c1ccc(C)cc1	mHTT-CaM PPI inh 60.0
CC(=O)Nc1ccc(Nc2ncc([N+](=O)[O-])cc2[N+](=O)[O-])cc1	none
COc1ccc(-c2cn3ccn(-c4ccc5c(c4)CCC5)c(=O)c3n2)cc1	none
O=C(c1cccnc1N1CCNC(c2ccccc2)C1)N1CCC(Cc2ccccc2)CC1 (centres undefined)	mHTT-CaM PPI inh 73
COCc1cc(C)nc2sc(-c3nc4cc([N+](=O)[O-])c([N+](=O)[O-])cc4[nH]3)c(N)c12	none
N#CCc1nc2ccccc2s1	none (no result: Pf apPOL block)
O=C(c1ccc(OCC2CCCN2C(=O)C2CCCCC2)cc1)N1CCOCC1 (centres undefined)	none
O=C(NCCc1ccccc1)c1cnn2c3c(cnc12)CCCCCC3	none
O=C1/C(=C/c2c(Cl)ccc([N+](=O)[O-])c2Cl)Sc2ccccc21	mHTT-CaM PPI inh 67
O=c1ccc(S(=O)(=O)N2CCCC2)cn1Cc1ccccc1Cl	none
OCCn1c(-c2ccc(F)cc2)csc1=Nc1ccc(F)cc1	none
O=C1C(Nc2cccc(I)c2)=C(N2CCOCC2)C(=O)c2ccccc21	mHTT-CaM PPI inh 86
COC(=O)c1cc(OCc2ccccc2F)c2cc(F)ccc2n1	none
COc1ccc(C2C(C(=O)c3ccco3)=C(O)C(=O)N2c2nnc(C)s2)cc1OC (centres undefined)	none
COc1ccc(N2C(=O)CSC23CCCCC3)cc1	none
Cc1nnc(-c2ccccn2)[nH]c1=O	none (no result: mHTT-CaM PPI inh)
Cc1nc(-c2nnc(NC(=O)Cc3ccc4c(c3)OCO4)o2)cs1	none
O=C1C(=C(c2ccccc2)c2ccccc2)C(=O)c2ccccc21	mHTT-CaM PPI inh 61
COc1ccc(Oc2coc3cc(OCC(=O)c4ccc(OC)cc4)ccc3c2=O)cc1	none
CC(C)=CCCC1(C)OC(=O)N(CCNC(=O)c2ccnn2C)C1(C)O (centres undefined)	none
Cc1sc(NC(=O)c2ccccc2)c(C(Nc2ccccn2)c2cccs2)c1C (centres undefined)	none
CCOc1ccc(N2C(=O)CC(Nc3ccc(F)cc3)C2=O)cc1 (centres undefined)	none
N#CCSc1nc(NCC2CCCO2)c2ccccc2n1 (centres undefined)	none
O=C(NC1=NCCS1)c1ccc2nc(-c3ccco3)c(-c3ccco3)nc2c1	mHTT-CaM PPI inh 72
CC1C(=O)N(Cc2cn(Cc3ccco3)nn2)CCS(=O)(=O)N1Cc1ccc(-c2cccnc2)cc1 (centres undefined)	none
CCOc1ccc(/C=C(\C#N)c2nc3ccc(C)cc3[nH]2)cc1	none
Cc1ccc(Nc2nc(O)c(C3=c4cc(Br)ccc4=NC3=O)s2)cc1C	none
CCNC(=O)N1CCCC(c2cccc(C(=O)N3CCC(N4CCCCC4)CC3)c2)C1 (centres undefined)	none
CCC1=NN(C(=O)c2cccc(Br)c2)C(O)(C(F)(F)F)C1 (centres undefined)	none
C=C(C)CSc1nc2c(c(=O)[nH]c(=O)n2C)n1Cc1ccccc1Cl	none
Cc1ccc(O)c(C2NC(=O)c3c(sc(C)c3C)N2)c1 (centres undefined)	mHTT-CaM PPI inh 72
CC(N)=Nc1sc2c(c1C#N)CCCC2	none
O=C(NC1CCCc2ccccc21)C1CCN(Cc2c[nH]c3ccccc23)CC1 (centres undefined)	mHTT-CaM PPI inh 70
Cc1ccc(S(=O)(=O)c2nc(Nc3c(C)n(C)n(-c4ccccc4)c3=O)sc2Cl)cc1	none
CCOC(=O)CCC(=O)Nc1nnc(-c2csc(C)n2)o1	mHTT-CaM PPI inh 61
O=C(CNC1=NCCC1)c1ccc(-c2ccccc2)cc1	mHTT-CaM PPI inh 100.0
C=C(C)CN(CC)Cc1ccc(N(C)C)cc1	none
Cc1ccc(OCC(O)CNC(C)(C)C)cc1C (centres undefined)	none
N#CC1=C(N)SC(N)=C(C#N)C1c1ccc(O)cc1	none
Cc1ccc(NC(=O)N2CC3CCCN3c3ccccc32)c(C)c1 (centres undefined)	mHTT-CaM PPI inh 67
CS(=O)(=O)NCCSCc1ccc(Cl)c(Cl)c1	none
O=C(CN1CCN(c2ccc(Cl)cc2)CC1)Nc1ccc(Cl)c(C(F)(F)F)c1	mHTT-CaM PPI inh 51
COc1ccc(NC(=O)C2CC(=O)N(c3ccc(C)c(Cl)c3)C2)cc1 (centres undefined)	none
CN(C)c1ccc(/C=C2/C=C(c3ccc(Cl)cc3)OC2=O)cc1	none
